From PubChem BioAssay AID1508600 (Functional Genomics Laboratory (NCATS/FGL), 2020)
In all, about 53,000 sequences went through this assay and about 3,700 (7%) were called active.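 The calls were made as follows: active = gene knockdowns whose robust z-score for IL-1 alpha signal is at least 2 or at most -2, so actives lie on both sides; inactive = the rest.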 Shown is part of a subset that was picked to be rich in actives.

Experiment: Components of the Cytosolic LPS Sensing Pathway: Gene Identification via Genome-wide siRNA Screen;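 also: robust z of the log signal after scaling to non-targeting control siRNA wells of the plate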
Conditions: RAW264.7 macrophages, IL-1a HTRF, actives lie on both sides, screened at 100 nM (by protocol), cells primed 5 h with Pam3CSK4 first
In short: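 Using IL-1a HTRF as read-out, the screen measured release from RAW264.7 cells after 48h siRNA knockdown (100 nM), 5 h Pam3CSK4 priming and 24 h cytosolic LipidA. Values were expressed relative to negative-control wells as robust z-scores.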

z-score, inactive:
GCCAAAUUAAGUAUCUUGATT against Lamp2 0.371
GGGAUAUCAAAGCAAAAAUTT against Rab8a -0.578
CCUGAUGGAUGAUGAAUCATT against Trap1a -1.42
CGCAGAUAAUAUCUUUGUCTT against Olfr461 0.389
GGCACAGCUUGCUGAAGCUTT against Atp11b -1.76
GAAAAUGGUCACUACUGAGTT against S100a8 -0.0863
GGUGGAAUUGAAGAGUUCATT against Rcor3 0.24
GGUAGAUGAACUUUAAAGATT against Syt13 -0.846
CCGAUUAAAAGAGUGUUUGTT against Nudt8 1.85
CGUGCAUCCCUAUAUCCUATT against Panx2 0.343
GCCAUUUAUUGAAACUCGCTT against Becn1 -0.905
UUCUUGACAGCUGGAAGAGTT against Irgc1 0.12
CCGGGUAGUCUUUUUGGUGTT against 9130019O22Rik -1.72
GGAACGACAAUAAAGCUUATT against Ninj1 0.029
GCUCAGGAAUUUGACACCATT against Adgrl3 -1.33
GUAUUGGAUACGAAGCAGATT against Defb2 -0.154
GCACGAUCUUCCAAACCCUTT against Dhh -1.25
GGACUGCCUUAAUUAAAGUTT against Coa6 1.7
CCAUUUGAUCAAGCUUUAGTT against Spock3 0.0957
GCUGCAAUAGUCACUGGAGTT against H2-K1 0.115
GCAUAGUCUUGUUAACCAGTT against Poldip3 -0.689
GGCAUUCAGAGCUGAUUCATT against Mia3 0.93
CCUUCUAAGAGAAAAACGUTT against Eps15 0.198
GCGAUUAACGGAUCGUACCTT against Letmd1 0.192
CCUUGUACCCAGUAAAGUCTT against Mab21l4 0.586
GGUCAUUCAGCUGGAAGAUTT against Zfp143 -1.07
GCCUUGUUGUGUUGGCUUATT against Olfr1111 0.549
GGCUAUCACCUCCAACACCTT against Fkbp8 -1.04
GGAUGAUAAAGACAAAGUATT against Ppm1g -0.921
GGAAGAUCUGAAGUCAAUCTT against Mvk -1.08
CCUCCCUAAUGGUCCAUUATT against Cyp2j13 -0.517
GGCCAAACAACUGGUGAAGTT against Nelfe -0.832
CCGGAUGUGCCUUGUCUACTT against Ckap5 -1.58
GGUGAUCACUCUCUCUGAATT against Olfr187 -0.975
GCACAUGUGUUUAUACAUUTT against Sfxn3 -0.556
GCCAGAAGUGAAAAUCGAATT against Fkbp14 0.509
GGAUGUUACGAAGAAGAUUTT against Ash1l -0.664
GGCUCAAGUAUGAGAAUGATT against Krt15 -0.859
GCUGUUAAACGAAAUGUACTT against Esx1 -0.298
GCAGGGAAUAGCAAACUUATT against Nfil3 1.18
CGUUUGAUGAGACCAUGUATT against Vwf -0.459
GCCAGAAAUACCUGUCGGATT against Cdc37 -0.229
GGAUGAACAACUCUAGGCCTT against Mafk -0.736
GUCUGGAUAUUUGACACUATT against Tmem60 -0.637
GGCUUUUGUCAAGCAGCACTT against Ins2 -0.628
CGUGGUGCAGAAUUUUUAUTT against Cldn14 1.13
GGCCCAAGAGAAUAUCCAGTT against Gm6460 0.281
GGCAAACAUGAAUCUUACCTT against Cyth4 -0.375
GGUUUUUGAUAAUUGCCAUTT against Gcsh -1.98
GGUAGAAAUUUACCUCAUUTT against Dusp4 -1.42
GCACAAUGACGCACUUACCTT against Pik3r2 0.693
GGUUCUGAUAUACGUGUUUTT against Rraga 0.057
CCUAUGCUUUUUUGUAAGATT against Il13ra2 0.126
GGAAGGAAGAAGACAAUAATT against Nudt16l1 -0.438
CCUCAAAUUAGUGCAGUUATT against Dnah8 0.661

z-score, active:
GCUCCUAUGGCAACAUCGUTT against Olfr303 2.11
GGCUACAAGGAGAAGUUUGTT against Traf3 2.02
CCCAACUGACAUCUUCCUATT against Gzmb 2.86
GGCAGUGUGUUAGAUUCUUTT against Cts3 2.35
GGUUGGACGUGGUGAAGAATT against Chtf18 -2.24
CGGUAUAGUAGAUACUUAATT against Picalm 2.01
GCUGGAAACCCGUAUACUATT against Krt23 2.16
GGUGGAGAUUAUUCAUGUUTT against Dpp8 2.31
GAGCCACUUUCUCAAGUGUTT against Pou3f1 3.02
GGCAGUAAGAACUACUAAATT against Ric1 2.65
GGCACACAGUUUUGUACAUTT against Nfat5 2.25
GGUGCUGAUUACAGUAGAATT against Pcdhga10 2.01
GCGAGAAUUCUCUUCCAAUTT against Gsx2 2.33
